From PubChem
In the library only some 2.3% were active in any assay of this set; here they are far more common.
MEKK2wt PB1 HTS = raises or lowers MEK5 binding to wildtype human MEKK2 PB1 domain; actives 1.1% (n = 290,000); binding response (% of control), % at 10 µM; bead flow cytometry, Alexa488-MEK5 binding to MEKK2 WT; actives lie on both sides; Q9Y2U5; in the data active = binding response below about 67% or above about 130%
MEKK3 PB1 HTS = raises or lowers MEK5 binding to the human MEKK3 PB1 domain; bead-based flow cytometry, Alexa488-MEK5 binding to MEKK3; actives lie on both sides; 0 = blocked by unlabeled MEK5, 100 = vehicle; Q99759; binding response (% of control), % at 10 µM; actives 1.4% (n = 290,000);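 active = binding response more than 3 SD above or below the average of its plate-row segment, actives on both sides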;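 also: Alexa488 bead fluorescence after subtracting the streptavidin-only scavenger bead signal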
UBC13 polyUb = human UBC13 polyubiquitination inhibition | P61088 | UBC13 polyubiquitin chain formation, TR-FRET | inhibition, % at 20 µM | actives 0.47% (n = 330,000) | AID 485273; in the data active = inhibition above about 45%, passing the limit was not always enough
Target sequence (P61088 whole entry, looked up): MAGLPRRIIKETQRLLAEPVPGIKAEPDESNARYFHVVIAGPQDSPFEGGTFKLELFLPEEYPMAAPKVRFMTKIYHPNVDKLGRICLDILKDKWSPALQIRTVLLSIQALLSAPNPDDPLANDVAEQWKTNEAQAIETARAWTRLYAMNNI
MEKK2mut PB1 HTS = signal of MEK5 binding to mutant human MEKK2 PB1 domain. AID 1530. bead flow cytometry, Alexa488-MEK5 binding to MEKK2 mutant. actives 0.35% (n = 290,000). percent response, % at 10 µM; in the data active = percent response above about 24%, passing the limit was not always enough
MEKK2wt confirm = raises or lowers MEK5 binding to wildtype human MEKK2, retest. bead flow cytometry, Alexa488-MEK5 binding to MEKK2 WT; actives lie on both sides. actives 2.4% (n = 5,900). shares compounds with MEKK3 PB1 HTS. binding response (% of control), % at 10 µM; in the data active = binding response below about 16% or above about 210%; inactive = in between
MEKK2mut-MEK5 = signal of MEK5 binding to mutant human MEKK2, retest | shares compounds with MEKK3 PB1 HTS | bead flow cytometry, Alexa488-MEK5 binding to MEKK2 mutant | percent response, % at 10 µM | actives 2% (n = 5,900) | AID 1893; in the data active = percent response mostly above about 71%, no sharp cut-off; inactive = mostly below about 38%;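 also: higher means compound restores mutant binding toward wildtype level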
MEKK3-MEK5 inh = MEKK3-MEK5 PB1 inhibition, single concentration confirmation. shares compounds with MEKK3 PB1 HTS. bead flow cytometry, Alexa488-MEK5 binding to MEKK3; stronger effect = lower value. binding response (% of control), % at 10 µM. actives 1.8% (n = 5,900). AID 1894;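 active = binding response below 72% of control, or above a set upper limit, though filed actives all read lower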
A number is an active result; - = inactive; ? = inconclusive; . = not tested or not shown; [ ] = another dose, or the depositor's remark.

SMILES	MEKK2wt PB1 HTS	MEKK3 PB1 HTS	UBC13 polyUb	MEKK2mut PB1 HTS	MEKK2wt confirm	MEKK2mut-MEK5	MEKK3-MEK5 inh
Cc1ccc(CCN2C(=O)CCC2(C)C(=O)NC2CCCC2)cc1 (configuration not stated)	-	-	-	-	.	.	.
O=C(c1c[nH]c(C(=O)C(Cl)(Cl)Cl)c1)c1ccc(F)cc1Cl	-2.0[inhibitor]	1.0[inhibitor]	-	-	-	-	-
Cc1ccc(N=C(N(C)C)P(=O)(N(C)C)N(C)C)c(C)c1	-	72[inhibitor]	-	-	-	-	-
Cc1ccc(C(=O)N/N=c2\sc3ccccc3n2C)cc1	-	136.0	-	-	-	-	-
O=C(CCCNS(=O)(=O)c1cccs1)N1CCN(c2ccc(F)cc2)CC1	-	-	-	-	.	.	.
Fc1ccc(NCc2nnc(SCc3nnc(-c4ccccc4)o3)n2CC2CCCO2)cc1 (configuration not stated)	-	124	-	-	-	-	-
CCCCC1=CC2=C(c3ccco3)C(=O)C(C)(OC(=O)c3ccc(OC)cc3)C(=O)C2=CN1CCCOC(C)C (configuration not stated)	-	-	-	-	.	.	.
COc1ccc(Cl)c2sc(N(CCN(C)C)C(=O)c3ccc4c(c3)OCCO4)nc12	.	.	-	.	.	.	.
COCCNC(=O)CSc1nc2scc(-c3ccccc3)c2c(=O)[nH]1	-	-	-	-	.	.	.
CN(C)CCCN(C(=O)COc1ccc(Cl)cc1)c1nc2c(F)cccc2s1	162	-	-	-	-	-	-
Cc1ccc(C)c(-n2c(SCC(=O)Nc3nnc(C)s3)nnc2-c2ccoc2C)c1	2.0[inhibitor]	2.0[inhibitor]	-	-	-	-	-
Cc1ccccc1CN(C)CC(=O)Nc1c(C)cccc1C(C)C	-	72.0[inhibitor]	-	-	-	-	-
C#CC(=O)N(c1cccc(OC)c1)C(C(=O)NC1CCCC1)c1cccs1 (configuration not stated)	-	-	-	-	.	.	.
CCOc1cc(/C=N/N2CCOCC2)ccc1OCc1ccc(C(=O)OC)o1	-	-	-	-	.	.	.
Cc1nn(-c2ccc(F)cc2)c2sc(C(=O)O)cc12	-1.0[inhibitor]	2.0[inhibitor]	-	-	-	-	-
CC(C)CNC(=O)NC(=O)COC(=O)c1cccc(NS(=O)(=O)c2ccc(F)c(F)c2)c1	-	134	-	-	-	-	-
Cc1ccc(S(=O)(=O)c2c(C)cc(-c3ccccc3)[nH]c2=O)cc1	134.0	143.0	-	-	-	-	-
Cc1nc2cc(NC(=O)COc3ccc(C#N)cc3)ccc2n1-c1ccccc1	2.0[inhibitor]	2.0[inhibitor]	-	-	-	-	-
COc1cc2[nH]c(C(=O)N3CCc4ccccc43)cc2c(OC)c1OC	-	-	-	-	.	.	.
CN1CCN(CCCNC(=O)CCN2C(=O)COc3ccccc32)CC1	-	-	-	-	.	.	.
O=S(=O)(NC(=S)NC1CCCCC1)c1ccccc1	6.0[inhibitor]	4.0[inhibitor]	-	-	-	-	-
COc1cc(-n2c(=O)c3ccccc3n(Cc3cc(=O)n4ccccc4n3)c2=O)cc(OC)c1OC	-	-	-	-	.	.	.
CC(C)(CNC(=O)CO/N=C1/C=C2CCC3C(C(O)C[C@@]4(C)C3CC[C@]4(O)C(=O)CO)[C@@]2(C)CC1)C(O)C(=O)O (some centres not stated)	-	-	-	-	.	.	.
NC1=NN=C(c2ccc3c(c2)OCCO3)CS1	1.0[inhibitor]	1.0[inhibitor]	-	-	-	-	-
O=C(Nc1cc(C(F)(F)F)ccc1F)C1CCCCC1	-	72[inhibitor]	-	-	-	-	-
SMILES	MEKK2wt PB1 HTS	MEKK3 PB1 HTS	UBC13 polyUb	MEKK2mut PB1 HTS	MEKK2wt confirm	MEKK2mut-MEK5	MEKK3-MEK5 inh
O=C1c2ccccc2NC(c2ccc(Br)s2)N1O (configuration not stated)	.	.	-	.	.	.	.
O=C1C2C3C=CC(C3)C2C(=O)N1c1ccc2ccccc2c1 (configuration not stated)	-	-	-	26	-	-	-
COc1ccc2[nH]c3c(C)c4ccncc4c(C)c3c2c1	177	-	?	53	243	88	-
Cc1ccc2c(c1)c1c(n2CC(O)CN2CCCCCC2)CCCC1 (configuration not stated)	-	-	-	-	.	.	.
Clc1cccc(Nc2nc(-c3cccnc3)cs2)c1	154.0	.	-	.	-	-	-
Cc1ccc(S(=O)(=O)N2CCCCC2C(=O)N(C)c2ccccc2)cc1 (configuration not stated)	-	-	-	-	.	.	.
Cc1cc(C)c(NC(=O)c2ccc(CNS(=O)(=O)c3cc(C(F)(F)F)ccc3Cl)cc2)c(C)c1	-	130	-	-	-	-	-
O=C(NNC1=NCCN1Cc1ccccc1)c1cccc(C(F)(F)F)c1	-	128	-	-	-	-	-
COc1ccc(CCNCC(=O)Nc2ccc(OC(F)(F)F)cc2)cc1OC	-	-	-	-	.	.	.
O=C(CN1C(=O)NC2(CCCc3ccccc32)C1=O)c1ccc(F)c(F)c1 (configuration not stated)	.	.	-	.	.	.	.
COc1cc(C(=S)N2CCOCC2)cc(OC)c1OC(=O)c1cccc(C)c1	-	-	-	25	-	-	-
CC(=O)Nc1ccc(NC(=O)c2c(-c3ccccc3Cl)noc2C)c(C)c1	-	-	-	-	.	.	.
N#C/C(=C/c1ccc(N2CCCCCC2)o1)c1ccc(Cl)cc1	-	-	-	98	-	-	-
O=C1N(Cc2cccc(Cl)c2)C[C@@H]2C[C@@H](c3c[nH]c4ccccc34)N3CCC[C@@]123	.	63.0[inhibitor]	-	-	-	-	-
CC1CCC(C(C)C)C(OC(=O)Cn2c(-c3ccc(Cl)cc3)[n+](C)c3ccccc32)C1 (configuration not stated)	-	-	-	-	.	.	.
COc1ccc(Nc2cc(C)nc3ccc(OC)cc23)cc1	-	-	-	-	.	.	.
Cc1onc(-c2ccccc2)c1C(=O)Nc1sc2c(c1C#N)CCC2	-	-	-	-	.	.	.
Cc1cc(NC(=O)c2cccc([N+](=O)[O-])c2)n(-c2ccccc2)n1	-	-	-	-	.	.	.
CCOc1ccc(N(CC(=O)Nc2cccc(Cl)c2)S(=O)(=O)c2c(C)noc2C)cc1	155	-	-	-	-	-	-
CC1CCC(NC(=O)CC(NC(N)=O)c2ccccc2Cl)CC1 (configuration not stated)	-	-	-	-	.	.	.
Cc1ccc(-n2cnc3scc(-c4cccs4)c3c2=O)cc1	-	-	-	-	.	.	.
Cc1ccc(CCNC(=O)c2cccc(NC3=NC4CS(=O)(=O)CC4S3)c2)cc1 (configuration not stated)	-	-	-	-	.	.	.
Cc1cnc(C(=O)OC(C)C(=O)NC2CCCc3ccccc32)cn1 (configuration not stated)	.	.	-	.	.	.	.
O=C(Nc1cccc(C(F)(F)F)c1)C(SCCO)c1ccccc1 (configuration not stated)	-	131.0	-	-	-	-	59.0
COc1ccc(COc2cc(-c3cccc(OC)c3)nc3ccc(NC(=O)c4ccc(C)cc4)cc23)cc1	1.0[inhibitor]	1.0[inhibitor]	-	-	-	-	-
O=C(NC1CCCCC1)C(c1cccs1)N(C(=O)c1ccco1)c1ccc2c(c1)OCCO2 (configuration not stated)	-	60.0[inhibitor]	-	-	-	-	-
O=C1CCN(C(=O)Nc2cccc(Cl)c2)N1	-	-	-	-	.	.	.
